# Results as given in PubChem BioAssay (NCATS).
# Unmarked numbers belong to inactive results. Results filed as inconclusive are left out. Entries that show only a call come without a potency. Activity calls are given as the source filed them. Unless noted, calls follow the shape of the dose curve; as a rule, active = well fitted curve in either direction with a large enough effect (not every such curve was filed as active); inconclusive = small, poorly fitted or top-dose-only effect, or another doubt; inactive = flat fitted curve, though single readings scatter.
# How the values were obtained:
# [1] = AP1 Signaling Pathway (AID 357); details: ME-180 AP-1-bla reporter, EGF-induced, beta-lactamase ratio, 5 h; at 17.2 µM (top of the series) unless noted;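 also: ME-180 reporter cells stimulated with EGF at its EC50 level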
# Procedure, shortened: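 Read-out was the 460nm/530nm emission ratio (excitation 405nm) after CCF4 loading for 2.5 hours at room temperature. Cells carried an AP-1-driven beta-lactamase reporter, were stimulated with EC50 EGF plus compound for 5 hours, and AC50 values came from titrations.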
# [2] = NFAT Signaling Pathway (AID 444); details: Jurkat NFAT-bla M1, carbachol, beta-lactamase ratio, 5 h; at 17.2 µM (top of the series) unless noted;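 also: carbachol stimulus at about its EC50 of 1 µM final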
# Procedure, shortened: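 Read-out: CCF4 FRET ratio (460 nm/530 nm) after 1 h RT dye loading, used for %activity and AC50 from titration series. Cells: Jurkat NFAT-β-lactamase/M1 line, treated with compound plus 1 uM carbachol for 5 h, 37 °C.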
# [3] = Stat Signaling Pathway (AID 446);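 also: ME-180 cervical cancer cells given 40 pM IL-6 alongside compound; SIE-controlled beta-lactamase reporter measured as 460/530 nm FRET emission ratio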
# Procedure, shortened: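 Reporter line: ME-180 cervical carcinoma, SIE-beta-lactamase. Treatment: compound with 40 pM IL-6, 5 hrs, 37 C, in low-serum OPTI-MEM with 10 mM HEPES pH 7.3. Detection: 460/530 nm fluorescence.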
# [4] = biological target: Cytochrome P450 1A2 (Homo sapiens) (UniProt P05177); assay: p450-cyp1a2 (AID 410; calls by dose curve; also: potency is read from the fitted curve at half-maximal effect)
# Procedure, shortened: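 Inhibition was calculated relative to 57 uM furafylline (full inhibition). The reaction used human CYP1A2 at 20nM with Luciferin-ME at its Km, 100uM, driven by an NADPH-regenerating system for 60 min at room temperature.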
# [5] = biological target: Glucocorticoid receptor (Homo sapiens) (UniProt P04150); assay: GR-GFP Redistribution (AID 450;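 active = compounds whose dose series gives a full or clear partial fitted curve of increased nuclear translocation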; also: potency is read from the fitted curve at half-maximal effect); details: U2OS GR-GFP nuclear translocation, laser cytometry, 2 h
# [6] = biological target: Glucocorticoid receptor (Homo sapiens) (UniProt P04150); assay: GR-EFC Redistribution (AID 451; calls by dose curve; also: potency is read from the fitted curve at half-maximal effect); details: CHO-K1 GR-EFC translocation, beta-gal luminescence, 2 h
# Procedure, shortened: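 Translocation of GR-ED fusion to nuclear EA restores b-gal, read by luminescence after 1 h room-temperature detection. Engineered CHO-K1 biosensor cells, 1,000/well, exposed 2 h at 37 C to titrations up to 46 uM final.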
# [7] = biological target: Mitogen-activated protein kinase 10 (Mus musculus) (UniProt Q61831); assay: JNK3 AlphaScreen Assay (AID 530);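 also: kinase came from lysate of stimulated human HepG2 cells; signal reports phosphorylation of biotinylated GST-cJun 1-79 at Ser73 with 10 µM ATP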
# Procedure, shortened: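 Room-temperature AlphaScreen kinase assay; pre-activated HepG2 lysate as JNK3 source, biotin-GST-cJun(1-79) substrate, 10 uM ATP, compound 15 min preincubation.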
# [8] = biological target: 3',5'-cyclic-AMP phosphodiesterase 4B (Homo sapiens) (UniProt Q07343); assay: qHTS Assay for Inhibitors of PDE-IV (AID 607; active = well fitted activation curve with a large enough effect in the main read-out, with a control signal flat, not every such curve was filed as active)
# Procedure, shortened: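 Cell-based read-out of cAMP via a modified cyclic nucleotide-gated channel and membrane potential dye (535/590 nm) in HEK293 cells expressing PDE4 endogenously. Compounds tested up to 22.9 uM final; 100 uM RO 20-1724 reference.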
# [9] = biological target: Guanine nucleotide-binding protein G(i) subunit alpha-1 (Homo sapiens) (UniProt P63096); assay: qHTS Assay for Inhibitors of RGS12 GoLoco Motif Activity (Green Fluorophore) (AID 879; active = well fitted curve in the direction sought with a large enough effect; an effect the other way counts as inactive or inconclusive;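 also: negative values mean loss of peptide binding seen as reduced polarization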)
# Procedure, shortened: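 Fluorescence polarization assay: 50 nM Gαi1 with 10 nM FITC-labeled RGS12 GoLoco peptide in 10 mM Tris pH 7.5, 150 mM NaCl, 0.1 mM GDP, 0.05% NP40, 10 min at room temperature with compound.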
# [10] = biological target: Cytochrome P450 3A4 (Homo sapiens) (UniProt P08684); assay: qHTS Assay for Inhibitors and Substrates of Cytochrome P450 3A4 (AID 884; active = well fitted curve in the direction sought with a large enough effect; an effect the other way counts as inactive or inconclusive; also: potency is read from the fitted curve at half-maximal effect; nearly all actives have a fitted effect of over 50% in size)
# Procedure, shortened: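 20 nM human CYP3A4 with 25 uM Luciferin-PPXE (at KM) in 200 mM KPO4, preincubated 10 min with compound; NADPH regeneration started a 60 min RT reaction. Luciferin detected by luminescence, normalized to 57 uM ketoconazole as full inhibition.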
# [11] = biological target: Cytochrome P450 3A4 (Homo sapiens) (UniProt P08684); assay: qHTS Assay for Activators of Cytochrome P450 3A4 (AID 885; active = well fitted curve in the direction sought with a large enough effect; an effect the other way counts as inactive or inconclusive; also: nearly all actives have a fitted effect of over 65% in size)
# Procedure, shortened: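 Signal was normalized against complete inhibition by 57 uM ketoconazole. The reaction used 20nM CYP3A4 with 25uM Luciferin-PPXE, 10-min compound preincubation and a 60-min NADPH-supported step at RT.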
# [12] = qHTS Assay for Identification of Small Molecule Antagonists for Thrombopoietin (TPO) Signaling Pathway (AID 918; active = well fitted curve in the direction sought with a large enough effect; an effect the other way counts as inactive or inconclusive; also: potency is read from the fitted curve at half-maximal effect; nearly all actives have a fitted effect of over 60% in size); details: TPO-dependent cell signaling reporter, antagonist mode
# Procedure, shortened: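 First, Ba/F3 reporter cells expressing human TPO receptor were held overnight without IL-3. Next, compound and 26 pM TPO were added. After 24 hrs incubation at 37 C, luciferase luminescence under the Glycoprotein IIb promoter was recorded.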
# [13] = biological target: Muscarinic acetylcholine receptor M1 (Rattus norvegicus) (UniProt P08482); assay: qHTS Assay for Antagonists of Acetylcholine Muscarinic M1 Receptor: Kinetic Measurement of Intracellular Calcium Response (AID 943; active = well fitted curve in the direction sought with a large enough effect; an effect the other way counts as inactive or inconclusive; also: nearly all actives have a fitted effect of over 75% in size; also: potency is read from the fitted curve at half-maximal effect;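 as to activity change, negative = inhibition: Fluo-4 calcium signal as peak divided by basal fluorescence over 4 min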)
# Procedure, shortened: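 Intracellular calcium flux, recorded with Fluo-4 in a kinetic plate reader, served as signal; the response to carbachol at EC80 (100 nM final) was taken as maximal over minimal fluorescence after a 10 min compound pre-incubation in rat M1-CHO cells.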
# [14] = biological target: Muscarinic acetylcholine receptor M1 (Rattus norvegicus) (UniProt P08482); assay: qHTS Assay for Antagonists of Acetylcholine Muscarinic M1 Receptor: Measurement of IP-One Response (AID 944; active = well fitted curve in the direction sought with a large enough effect; an effect the other way counts as inactive or inconclusive; also: nearly all actives have a fitted effect of over 75% in size; also: potency is read from the fitted curve at half-maximal effect)
# Procedure, shortened: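 Steps: plate transfected CHO-M1 cells overnight; add test compound, 10 min; add carbachol (200 nM, EC80) in stimulation buffer with LiCl; incubate 30 min; add labelled IP1 tracer and anti-IP1 antibody in lysis buffer; read HTRF after 10 min.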
# [15] = biological target: Pyruvate kinase PKM (Homo sapiens) (UniProt P14618); assay: qHTS Assay for Activators of Human Muscle Pyruvate Kinase (AID 954; active = well fitted curve in the direction sought with a large enough effect, not every such curve was filed as active)
# Procedure, shortened: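 Human PKM2 activity is measured as ATP generation, detected by luciferase-coupled luminescence. The enzyme (0.1 nM) acts on 0.5 mM PEP and 0.1 mM ADP for 1 h at ambient temperature; data are normalized to uninhibited and full-inhibition wells.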
# [16] = biological target: Alpha-galactosidase (Coffea arabica) (UniProt Q42656); assay: Counterscreen for Glucocerebrosidase Inhibitors: qHTS Assay for Coffee Bean alpha-Galactosidase at pH 4.5 (AID 957; active = well fitted curve in the direction sought with a large enough effect; an effect the other way counts as inactive or inconclusive)
# Procedure, shortened: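 AC50 values derive from Hill-equation modeling of concentration-response data, normalized to no-enzyme and full-activity controls. The pH 4.5 citrate assay used 2 nM coffee bean enzyme and 80 uM fluorogenic substrate for 20 min.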
# [17] = biological target: Alpha-galactosidase A (Homo sapiens) (UniProt P06280); assay: Counterscreen for Glucocerebrosidase Inhibitors: qHTS Assay for Human alpha-Galactosidase at pH 4.5 (AID 992; active = well fitted curve in the direction sought with a large enough effect; an effect the other way counts as inactive or inconclusive)
# Procedure, shortened: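 Quantitative HTS: compounds tested from 0.7 nM up to 77 uM against 2 nM enzyme with 80 uM 4-MU alpha-D-galactopyranoside. The 20 min room-temperature reaction is stopped with 1M NaOH/1M glycine, pH 10.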
# [18] = biological target: Alpha-galactosidase (Coffea arabica) (UniProt Q42656); assay: Counterscreen for Glucocerebrosidase Inhibitors: qHTS Assay for Coffee Bean alpha-Galactosidase at pH 5.9 (AID 998; active = well fitted curve in the direction sought with a large enough effect; an effect the other way counts as inactive or inconclusive)
# Procedure, shortened: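 Compounds were titrated from 0.7 nM to 77 uM against green coffee bean alpha-galactosidase (2 nM) using 80 uM fluorogenic 4-methylumbelliferyl substrate. After 20 min at room temperature, reactions were stopped at pH 10 and read by fluorescence.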
# [19] = biological target: Cytochrome P450 2C9 (Homo sapiens) (UniProt P11712); assay: qHTS Assay for Inhibitors and Substrates of Cytochrome P450 2C9 (AID 883; active = well fitted curve in the direction sought with a large enough effect; an effect the other way counts as inactive or inconclusive; also: nearly all actives have a fitted effect of over 60% in size)
# Procedure, shortened: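 Luminescent read-out of deoxyluciferin hydroxylation, normalized to 57uM sulphaphenazole (AC100). Reaction: 10nM enzyme, 100uM Luciferin-H (equal to KM), 25mM KPO4, 10 min compound preincubation, then 60 min with NADPH regeneration, both at 37C.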
# [20] = biological target: Cytochrome P450 2D6 (Homo sapiens) (UniProt P10635); assay: qHTS Assay for Inhibitors and Substrates of Cytochrome P450 2D6 (AID 891; active = well fitted curve in the direction sought with a large enough effect; an effect the other way counts as inactive or inconclusive;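 also: luciferin methyl ether substrate demethylated by CYP2D6 with NADPH regeneration; nearly all actives have a fitted effect of over 60% in size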)
# Procedure, shortened: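 Human CYP2D6 (5 nM) with 30 uM Luciferin-ME EGE (at Km) in 100 mM KPO4, compound preincubated 10 min, then NADPH regeneration system for 60 min at room temperature. Luciferin read by luminescence; normalized to 1.43 uM quinidine.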
# [21] = biological target: Cytochrome P450 2C19 (Homo sapiens) (UniProt P33261); assay: qHTS Assay for Inhibitors and Substrates of Cytochrome P450 2C19 (AID 899; active = well fitted curve in the direction sought with a large enough effect; an effect the other way counts as inactive or inconclusive; also: nearly all actives have a fitted effect of over 60% in size)
# Procedure, shortened: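 Luminescence readout of luciferin formed from 10uM Luciferin-H EGE (KM level) by 5 nM CYP2C19 in 50mM KPO4. 60 min NADPH-driven reaction at 37C after 10 min compound preincubation; data scaled to 57uM ketoconazole inhibition.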
# [22] = qHTS Assay for Identification of Small Molecule Agonists for Thrombopoietin (TPO) Signaling Pathway (AID 917; active = well fitted curve in the direction sought with a large enough effect; an effect the other way counts as inactive or inconclusive)
# Procedure, shortened: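 Luminescence from a Glycoprotein IIb promoter–driven luciferase reporter served as read-out in murine Ba/F3 cells carrying the human TPO receptor. Cells, deprived of IL-3 overnight, received compounds with 26 pM TPO and were incubated 24 hrs at 37 C.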
# Sequence of 3',5'-cyclic-AMP phosphodiesterase 4B (Homo sapiens) (Q07343 whole entry, looked up): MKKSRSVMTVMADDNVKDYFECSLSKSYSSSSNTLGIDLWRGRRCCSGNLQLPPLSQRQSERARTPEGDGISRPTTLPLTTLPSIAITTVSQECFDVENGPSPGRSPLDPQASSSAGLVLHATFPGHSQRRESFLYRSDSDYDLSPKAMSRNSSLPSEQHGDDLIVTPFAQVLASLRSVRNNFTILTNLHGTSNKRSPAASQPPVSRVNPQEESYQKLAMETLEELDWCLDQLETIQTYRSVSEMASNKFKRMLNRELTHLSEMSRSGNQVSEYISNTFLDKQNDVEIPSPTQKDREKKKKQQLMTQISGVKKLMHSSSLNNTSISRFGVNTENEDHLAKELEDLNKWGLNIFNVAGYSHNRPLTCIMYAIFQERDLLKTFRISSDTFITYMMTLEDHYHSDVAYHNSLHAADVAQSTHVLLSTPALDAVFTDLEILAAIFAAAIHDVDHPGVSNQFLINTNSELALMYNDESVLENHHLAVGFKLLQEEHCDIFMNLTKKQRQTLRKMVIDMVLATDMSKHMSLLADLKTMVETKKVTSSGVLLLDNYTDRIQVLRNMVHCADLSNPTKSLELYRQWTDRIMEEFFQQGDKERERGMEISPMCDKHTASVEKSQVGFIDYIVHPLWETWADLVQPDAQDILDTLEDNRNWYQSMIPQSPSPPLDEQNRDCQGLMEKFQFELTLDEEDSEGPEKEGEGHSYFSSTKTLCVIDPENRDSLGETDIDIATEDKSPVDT
# Sequence of Muscarinic acetylcholine receptor M1 (Rattus norvegicus) (P08482 whole entry, looked up): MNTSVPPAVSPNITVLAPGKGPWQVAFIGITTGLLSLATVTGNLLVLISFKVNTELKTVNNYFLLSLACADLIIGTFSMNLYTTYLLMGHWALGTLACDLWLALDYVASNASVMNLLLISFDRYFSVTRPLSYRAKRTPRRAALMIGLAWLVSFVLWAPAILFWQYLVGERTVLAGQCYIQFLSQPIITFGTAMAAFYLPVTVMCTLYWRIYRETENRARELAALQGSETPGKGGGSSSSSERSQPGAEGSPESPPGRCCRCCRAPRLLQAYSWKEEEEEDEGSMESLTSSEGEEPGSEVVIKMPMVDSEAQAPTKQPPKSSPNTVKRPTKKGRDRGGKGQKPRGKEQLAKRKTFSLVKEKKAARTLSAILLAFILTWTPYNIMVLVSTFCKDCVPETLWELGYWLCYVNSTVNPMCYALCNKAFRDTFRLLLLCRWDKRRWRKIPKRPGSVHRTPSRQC
# Sequence of Cytochrome P450 1A2 (Homo sapiens) (P05177 whole entry, looked up): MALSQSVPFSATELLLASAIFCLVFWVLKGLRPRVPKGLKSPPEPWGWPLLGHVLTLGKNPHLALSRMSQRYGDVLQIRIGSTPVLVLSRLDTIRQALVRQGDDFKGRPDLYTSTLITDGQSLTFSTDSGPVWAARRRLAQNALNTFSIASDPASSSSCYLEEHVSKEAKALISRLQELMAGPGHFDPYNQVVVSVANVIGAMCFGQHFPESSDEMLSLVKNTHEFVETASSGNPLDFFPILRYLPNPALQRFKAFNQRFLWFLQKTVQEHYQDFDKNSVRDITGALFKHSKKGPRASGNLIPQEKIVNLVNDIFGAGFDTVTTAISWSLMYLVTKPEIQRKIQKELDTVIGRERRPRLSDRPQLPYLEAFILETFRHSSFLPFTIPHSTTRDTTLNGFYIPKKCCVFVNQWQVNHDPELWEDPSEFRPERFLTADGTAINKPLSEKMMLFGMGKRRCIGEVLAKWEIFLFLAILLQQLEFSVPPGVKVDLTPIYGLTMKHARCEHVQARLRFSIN
# Sequence of Glucocorticoid receptor (Homo sapiens) (P04150 whole entry, looked up, the tested form may be a part): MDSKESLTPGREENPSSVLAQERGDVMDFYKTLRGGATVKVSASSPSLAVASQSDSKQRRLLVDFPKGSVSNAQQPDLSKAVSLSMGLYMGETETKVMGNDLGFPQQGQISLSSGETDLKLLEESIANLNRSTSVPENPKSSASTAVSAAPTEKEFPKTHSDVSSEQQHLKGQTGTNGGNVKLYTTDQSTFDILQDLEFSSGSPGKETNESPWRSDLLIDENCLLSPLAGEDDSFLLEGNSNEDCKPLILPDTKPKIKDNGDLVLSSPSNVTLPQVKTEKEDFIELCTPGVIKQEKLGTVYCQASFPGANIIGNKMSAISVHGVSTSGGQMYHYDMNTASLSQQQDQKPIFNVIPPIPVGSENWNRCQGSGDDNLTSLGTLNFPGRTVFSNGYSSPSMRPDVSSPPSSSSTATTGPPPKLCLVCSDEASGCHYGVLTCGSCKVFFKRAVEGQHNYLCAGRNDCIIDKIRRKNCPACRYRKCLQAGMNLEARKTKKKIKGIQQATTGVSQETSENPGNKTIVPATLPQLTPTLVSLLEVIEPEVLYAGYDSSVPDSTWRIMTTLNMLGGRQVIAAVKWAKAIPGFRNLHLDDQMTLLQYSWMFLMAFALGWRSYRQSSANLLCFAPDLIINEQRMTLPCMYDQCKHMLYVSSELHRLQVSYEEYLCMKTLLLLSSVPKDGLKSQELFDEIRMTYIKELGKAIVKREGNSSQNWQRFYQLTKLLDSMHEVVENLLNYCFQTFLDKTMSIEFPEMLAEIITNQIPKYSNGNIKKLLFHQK
# Sequence of Alpha-galactosidase (Coffea arabica) (Q42656 whole entry, looked up): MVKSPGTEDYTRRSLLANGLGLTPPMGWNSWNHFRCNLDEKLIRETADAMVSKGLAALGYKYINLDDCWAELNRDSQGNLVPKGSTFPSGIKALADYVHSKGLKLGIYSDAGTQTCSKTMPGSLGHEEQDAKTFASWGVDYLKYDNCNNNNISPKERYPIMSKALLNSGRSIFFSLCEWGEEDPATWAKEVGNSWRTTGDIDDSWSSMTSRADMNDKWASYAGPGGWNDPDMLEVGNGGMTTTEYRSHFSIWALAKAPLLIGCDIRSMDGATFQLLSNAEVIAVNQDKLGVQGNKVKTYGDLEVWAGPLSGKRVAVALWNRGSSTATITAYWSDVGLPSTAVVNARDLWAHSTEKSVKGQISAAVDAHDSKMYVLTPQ
# Sequence of Alpha-galactosidase A (Homo sapiens) (P06280 whole entry, looked up): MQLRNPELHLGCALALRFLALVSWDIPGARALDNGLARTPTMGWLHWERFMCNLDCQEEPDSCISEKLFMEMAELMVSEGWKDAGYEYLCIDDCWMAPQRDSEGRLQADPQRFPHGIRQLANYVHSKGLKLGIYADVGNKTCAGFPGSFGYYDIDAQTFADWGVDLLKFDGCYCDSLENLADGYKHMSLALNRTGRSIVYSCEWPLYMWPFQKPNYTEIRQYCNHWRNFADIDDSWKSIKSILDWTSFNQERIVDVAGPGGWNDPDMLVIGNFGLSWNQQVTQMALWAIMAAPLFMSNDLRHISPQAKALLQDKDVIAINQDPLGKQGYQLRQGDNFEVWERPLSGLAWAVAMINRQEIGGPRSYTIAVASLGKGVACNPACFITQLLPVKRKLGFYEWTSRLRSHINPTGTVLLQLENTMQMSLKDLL
# Sequence of Cytochrome P450 3A4 (Homo sapiens) (P08684 whole entry, looked up): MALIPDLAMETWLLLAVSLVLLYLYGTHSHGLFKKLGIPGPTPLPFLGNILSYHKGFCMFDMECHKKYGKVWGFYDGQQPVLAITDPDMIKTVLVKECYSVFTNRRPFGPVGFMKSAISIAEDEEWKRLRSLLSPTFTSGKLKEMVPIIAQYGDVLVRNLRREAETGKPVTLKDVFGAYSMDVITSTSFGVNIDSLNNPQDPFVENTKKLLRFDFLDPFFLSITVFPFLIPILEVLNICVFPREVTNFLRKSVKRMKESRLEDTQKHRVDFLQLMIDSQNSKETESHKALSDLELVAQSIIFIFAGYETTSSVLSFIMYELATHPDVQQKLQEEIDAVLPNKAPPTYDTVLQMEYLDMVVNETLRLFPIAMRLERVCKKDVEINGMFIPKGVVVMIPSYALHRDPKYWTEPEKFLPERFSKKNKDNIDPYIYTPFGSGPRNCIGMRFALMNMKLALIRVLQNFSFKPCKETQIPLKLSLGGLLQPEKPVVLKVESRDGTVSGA
# Sequence of Guanine nucleotide-binding protein G(i) subunit alpha-1 (Homo sapiens) (P63096 whole entry, looked up): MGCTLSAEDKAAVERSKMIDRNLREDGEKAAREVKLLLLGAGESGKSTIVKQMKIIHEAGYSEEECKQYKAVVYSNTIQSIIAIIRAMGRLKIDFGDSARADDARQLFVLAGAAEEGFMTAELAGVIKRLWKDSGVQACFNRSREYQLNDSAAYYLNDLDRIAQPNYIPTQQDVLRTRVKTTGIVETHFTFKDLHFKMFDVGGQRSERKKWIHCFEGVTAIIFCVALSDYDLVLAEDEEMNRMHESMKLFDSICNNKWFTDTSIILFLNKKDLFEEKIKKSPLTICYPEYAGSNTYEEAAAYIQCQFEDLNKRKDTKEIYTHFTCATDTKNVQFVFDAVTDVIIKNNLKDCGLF
# Sequence of Pyruvate kinase PKM (Homo sapiens) (P14618 whole entry, looked up): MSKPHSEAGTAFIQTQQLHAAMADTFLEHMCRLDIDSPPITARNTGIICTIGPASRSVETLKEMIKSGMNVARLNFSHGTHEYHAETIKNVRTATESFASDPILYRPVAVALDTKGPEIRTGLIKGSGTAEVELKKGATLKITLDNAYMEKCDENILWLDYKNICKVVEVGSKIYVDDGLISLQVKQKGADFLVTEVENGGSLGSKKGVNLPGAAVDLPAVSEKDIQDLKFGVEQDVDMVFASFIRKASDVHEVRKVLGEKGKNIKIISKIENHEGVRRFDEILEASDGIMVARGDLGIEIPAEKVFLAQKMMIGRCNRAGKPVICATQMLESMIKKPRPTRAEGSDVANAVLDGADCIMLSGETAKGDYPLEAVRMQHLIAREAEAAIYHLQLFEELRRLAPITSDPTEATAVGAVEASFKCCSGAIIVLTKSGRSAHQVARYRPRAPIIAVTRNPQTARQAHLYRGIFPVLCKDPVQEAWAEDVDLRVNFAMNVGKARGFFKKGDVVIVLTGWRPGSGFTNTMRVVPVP
structure (smiles),measurement,setting,value
C=CCOC(=O)C1=C(C)OC(N)=C(C#N)C12C(=O)N(CN1CCOCC1)c1ccccc12 (stereo not drawn),"activity change, negative = inhibition",[1],2.42%
same,"activity change, negative = inhibition",[2],-2.25%
same,outcome,[3],inactive
COC(=O)C(O)(c1ccc(NC(=O)c2ccco2)c(OC)c1)C(F)(F)F (stereo not drawn),"activity change, negative = inhibition",[1],-12.5%
same,"activity change, negative = inhibition",[2],4.31%
O=c1[nH]c(=O)n(CCc2ccccc2)c(O)c1C=NCCCn1ccnc1,"activity change, negative = inhibition",[1],-11%
same,"activity change, negative = inhibition",[2],-27.5%
same,outcome,[3],inactive
C/C=C(\C)C(=O)O[C@@H]1C(C)=C2[C@H]([C@@H]1OC(=O)CCCCCCC)[C@@](C)(OC(C)=O)C[C@@H](OC(=O)CCC)[C@@]1(O)[C@H]2OC(=O)[C@]1(C)O,"activity change, negative = inhibition",[1],19.3% [at 38 µM]
same,Potency,[4],39.8 µM (active)
same,"activity change, negative = inhibition",[2],-79.7% [activator] [at 38 µM] (active)
same,Potency,[5],> 46 µM
same,Potency,[6],> 46 µM
same,outcome,[7],inactive
same,outcome,[8],inactive
same,Potency,[9],inactive
same,Potency,[10],3.98 µM (active)
same,Potency,[11],inactive
same,Potency,[12],0.0501 µM (active)
same,Potency,[13],inactive
same,Potency,[14],inactive
same,outcome,[15],inactive
same,outcome,[16],inactive
same,outcome,[17],inactive
same,outcome,[18],inactive
CN1CCc2nc(SCC(=O)OC(C)(C)C)c(C#N)cc2C1,"activity change, negative = inhibition",[1],-5.69%
same,"activity change, negative = inhibition",[2],-15.8%
same,outcome,[3],inactive
C[C@@]12CC[C@H]3[C@@H](CCC4=CC(=O)CC[C@]43C)[C@H]1CCC2=O,"activity change, negative = inhibition",[1],2.25% [at 38 µM]
same,Potency,[4],inactive
same,"activity change, negative = inhibition",[2],9.12% [at 38 µM]
same,outcome,[3],inactive
same,outcome,[7],inactive
same,outcome,[8],inactive
same,Potency,[19],inactive
same,Potency,[20],inactive
same,Potency,[21],inactive
CCCC[N+]1(C)[C@@H]2CC(OC(=O)[C@@H](CO)c3ccccc3)C[C@H]1[C@H]1O[C@H]12 (stereo partly drawn),"activity change, negative = inhibition",[1],5.93% [at 38 µM]
same,Potency,[4],inactive
same,outcome,[3],inactive
same,Potency,[5],> 46 µM
same,Potency,[6],> 46 µM
same,outcome,[8],inactive
same,Potency,[9],inactive
same,outcome,[22],inactive
same,Potency,[13],0.141 µM (active)
same,Potency,[14],0.562 µM (active)
same,outcome,[15],inactive
same,outcome,[16],inactive
same,outcome,[17],inactive
same,outcome,[18],inactive
CCCC12CN3CN(C1)CC(CCC)(C3)C2O (stereo not drawn),"activity change, negative = inhibition",[1],21.7%
same,"activity change, negative = inhibition",[2],-5.01%
same,outcome,[3],inactive
same,Potency,[5],> 20.6 µM
O=c1[nH]c(=O)n(Cc2ccco2)c(O)c1C=NCCCn1ccnc1,"activity change, negative = inhibition",[1],10%
same,"activity change, negative = inhibition",[2],-8.42%
same,outcome,[3],inactive
same,Potency,[5],> 20.6 µM
c1ccc(Cn2ccnc2)cc1,"activity change, negative = inhibition",[1],3.97%
same,"activity change, negative = inhibition",[2],-0.8%
same,outcome,[3],inactive
same,Potency,[5],> 20.6 µM
